From PubChem
mcGAS lum – inhibitors of mouse cGAS. AID 1259399. 0.15% of 160,000 active. recombinant cGAS, Kinase-Glo ATP depletion luminescence. inhibition, % at 12.5 µM. Q8C6L5;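 further: 0% = negative control wells and 100% = reference inhibitor with no enzyme activity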
Target sequence (Q8C6L5 whole entry, looked up): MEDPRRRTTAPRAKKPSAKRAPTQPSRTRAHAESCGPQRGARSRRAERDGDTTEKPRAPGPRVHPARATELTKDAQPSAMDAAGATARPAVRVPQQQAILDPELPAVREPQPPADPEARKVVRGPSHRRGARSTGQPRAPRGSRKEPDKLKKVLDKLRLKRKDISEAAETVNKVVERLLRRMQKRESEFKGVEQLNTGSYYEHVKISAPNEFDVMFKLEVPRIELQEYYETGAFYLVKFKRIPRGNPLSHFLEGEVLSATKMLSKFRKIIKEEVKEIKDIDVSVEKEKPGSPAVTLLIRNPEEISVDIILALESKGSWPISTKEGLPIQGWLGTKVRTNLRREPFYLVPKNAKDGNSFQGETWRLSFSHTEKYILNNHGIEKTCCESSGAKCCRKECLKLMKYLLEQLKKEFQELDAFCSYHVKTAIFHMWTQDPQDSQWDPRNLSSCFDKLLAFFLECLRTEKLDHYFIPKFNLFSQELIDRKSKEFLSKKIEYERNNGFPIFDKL
hcGAS lum – human cGAS inhibition; Q8N884; recombinant h-cGAS, ATP depletion, Kinase-Glo luminescence; inhibition, % at 12.5 µM; 0.081% of 290,000 active; AID 1259398;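 further: 0% = vehicle reaction and 100% = reaction without DNA for no activity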
NPYLR7 ag – mosquito NPYLR7 agonism. HEK293T NPYLR7/Galpha15, GCaMP6s calcium fluorescence. activation, % at 10 µM. 0.15% of 270,000 active. AID 1259423; in the data active means activation above about 40%;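 further: 0% = vehicle and 100% = reference agonist at the receptor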
An asterisk follows results filed as active; / = not tested or not shown; + = active, no number. Compounds with a hit are over-represented: about 0.24% of the library has one in this group of screens. Unless noted, no stated cut-off is given here; in the data, active means inhibition above about 40%; inactive means the rest.

SMILES	mcGAS lum	hcGAS lum	NPYLR7 ag
CCN1CCN(C2=CC3=CC(=C(C#N)C#N)CCC3CC2)CC1 (centres undefined)	-3.2	-9.1	+
O=C(CCl)Nc1ccc2c(c1)C(=O)c1ccccc1C2=O	56.9*	2.4	2.1
Cc1csc(SCc2cc(=O)c(OC(=O)c3ccc(OC(C)C)cc3)co2)n1	0.7	-2.2	-12.4
O=C1C(Cl)=C(N2CCOCC2)C(=O)N1c1ccccc1F	/	-4.6	7.8
CCOC(=O)C(C#N)=CNc1nc(C(C)=O)cs1	64.2*	53.3*	4.4
CCN(CC)CC[n+]1c(C)cc(C=C2Sc3ccccc3N2C)cc1C	/	11.0	44.2*
COC(=O)c1ccc(COC(CN2CCN(C(=O)c3ccc(Cl)cc3)CC2)c2ccc(Cl)cc2)cc1 (centres undefined)	-4.7	-7.0	/
Cc1ccc(Nc2nc3c([nH]2)c(=O)n(C)c(=O)n3C)cc1	-10.6	-5.0	6.0
Cc1cc(=O)n2[nH]cc(-c3ccccc3Cl)c2n1	26.3	45.5*	2.7
CC(C)=CCCC1=CC[C@H](C(=O)O)[C@H](C(=O)O)C1	-5.1	-3.9	1.5
COc1cc(C=C(C#N)S(=O)(=O)c2cc(Cl)ccc2Cl)cc(OC)c1	/	2.0	2.5
O=C(NCCCn1ccnc1)c1nnc2n(c1=O)CCN2c1ccc(F)cc1	-8.0	-9.8	2.7
Cc1ccc2c(c1)CCCN2CC(=O)N(CCC(N)=O)c1ccccc1	3.2	2.6	100.1*
CO[C@@]1(NC(=O)C2SC(=C(C(N)=O)C(=O)O)S2)C(=O)N2C(C(=O)O)=C(CSc3nnnn3C)CS[C@@H]21 (some centres undefined)	/	-1.2	-3.6
COc1ccc(CCOc2nc(-c3ccccc3F)n(-c3ccc(NC(=O)c4ccc(C(F)(F)F)cc4)cc3)n2)cc1	-4.7	-9.5	15.2
O=C(NCc1cn2ccccc2n1)c1ccc2ccccc2c1	/	-8.0	20.8
CC1C(=O)N(c2ccc(F)cc2F)CCN1C(=O)c1cccc(F)c1 (centres undefined)	71.9*	-4.4	-1.2
CCN1C(=CC=Cc2sc3ccccc3[n+]2CC)Sc2ccccc21	/	-48.8	-12.1
CCCC(=O)NC(c1cccc([N+](=O)[O-])c1)c1ccc2cccnc2c1O (centres undefined)	/	-2.3	-0.3
O=C1C(Cl)=C(N2CCOCC2)C(=O)N1c1ccc(Cl)c(Cl)c1	49.6*	-2.1	22.4
Cc1cc(NC(=O)CCl)ccc1N1CCCC1	0.9	-0.1	5.3
Cc1sc2nc(C(C)Sc3nnc(C4CC4)n3C3CC3)[nH]c(=O)c2c1C (centres undefined)	/	-6.4	6.8
CCN(CC)C(=O)COC(=O)c1cccc(N2CC(=O)C(c3nc4ccccc4s3)C2=N)c1 (centres undefined)	-6.3	-7.6	-1.2
COC(=O)c1ccc(/C=C2/SC(=S)N(C(C(=O)O)C(C)C)C2=O)cc1 (centres undefined)	-6.7	-2.5	-1.9
O=c1oc2cc(O)ccc2cc1-c1nc2ccccc2o1	/	5.0	216.4*
SMILES	mcGAS lum	hcGAS lum	NPYLR7 ag
Nc1ncnc2c1ncn2[C@@H]1O[C@H](CO)[C@@H](O)[C@H]1O	/	1.0	52.0*
Cc1cc(C)nc(N/N=C\c2ccc3c(c2)OCO3)n1	-6.2	-5.8	19.0
O=C(c1ccc[nH]1)N1CCOC(CC(c2ccccc2)c2ccccc2)C1 (centres undefined)	-11.2	-6.2	3.3
O=C(O)CN1C(=O)/C(=C2\SC(=S)NC2=O)c2ccccc21	102.6*	24.0	-0.2
O=C(Nc1cccc(-c2cccc(-c3ccc4c(c3)OCCO4)n2)c1)C1CCCCC1	-5.9	-8.5	-6.8
CCOc1cc2c(cc1N)OC(C)C2 (centres undefined)	-5.1	-0.6	-2.3
COc1cccc(CN(Cc2ccc3c(c2)OCO3)CC(O)COc2ccccc2)c1OC (centres undefined)	-5.9	3.6	6.1
O=c1c(O)c(-c2ccc(O)cc2O)oc2cc(O)cc(O)c12	6.9	-6.6	5.0
O=C1NC(=S)SC1=Cc1ccc(C(=O)O)cc1	64.7*	33.1	13.4
CCN(Cc1cccs1)C(=O)c1ccc(NC(C)=O)cc1	0.2	-0.3	-3.1
O=C(O)c1c[nH]c2c(ccc3ccccc32)c1=O	42.3*	14.9	5.4
O=C1C2C3C=CC(CC3)C2C(=O)N1/N=C\c1cc2c(cc1Br)OCO2 (centres undefined)	-2.7	-0.5	4.4
COC(=O)Cn1ncn2c(cc3sc(C)cc32)c1=O	-2.6	-3.7	-1.0
CC(=O)C1=C(C)Nc2ncnn2C1c1ccco1 (centres undefined)	/	-3.2	6.5
CNc1nc(-c2ccc(NC(=O)C(C)C)cc2)c(C)s1	/	-4.8	-4.8
O=C(CSc1cn(CC(=O)N2CCCCCC2)c2ccccc12)NC1CCCC1	-5.7	-6.0	42.3*
N#Cc1ccc(Cl)cc1NC(=O)c1csc(-c2cnccn2)n1	/	-2.0	-1.5
COC(=O)c1cc(-c2ccccc2)sc1NC(=O)CCCl	-3.8	-4.5	-4.2
CCCNc1nc2ccccn2c(=O)c1C=C1SC(=S)N(CC(C)C)C1=O	/	-13.0	1.8
O=C1CCC(C(=O)N2CCN(C3CCCCC3)C(=O)C2)CN1Cc1ccccn1 (centres undefined)	/	1.9	-1.0
CN(Cc1cnn(C)c1)C(=O)c1ccc(Oc2ccccc2)o1	/	4.1	-1.7
COc1ccc(C=CC(=O)c2cccs2)cc1O	55.3*	-12.4	15.1
N#Cc1c(Cl)nsc1NC1CCSc2c(F)cccc21 (centres undefined)	/	1.1	1.1
Cc1cccc(=O)n1CCCNc1nc(N(C)C)nc2c1CCNC2	/	-5.7	16.2
COc1ccccc1OCCCn1c(CCNC(=O)c2ccco2)nc2ccccc21	-3.2	-0.7	1.9
SMILES	mcGAS lum	hcGAS lum	NPYLR7 ag
Cn1ccnc1SCC(=O)c1cc(I)c(O)c(I)c1	76.4*	8.0	-0.9
Cc1cc2c(c(-c3ccc4c(cnn4C)c3)c1)OC(CN)C2 (centres undefined)	/	-3.9	76.1*
Cc1sc(-n2c(C)ccc2C)c(C(=O)O)c1C	1.9	0.3	7.0
Cc1ccc2nc(Cn3cnc4c(Cl)cc(Cl)cc4c3=O)cc(=O)n2c1	/	-3.8	60.6*
CC(C)N(C)c1onc(-c2ccccc2)c1CN(Cc1ccco1)C(=O)c1ccco1	-4.4	-5.4	15.7
COc1ccc(/C=C/c2ccc3ccccc3n2)c(OC)c1	-9.6	-10.8	2.0
O=C1c2ccccc2C(=O)c2c(O)c(O)cc(O)c21	5.5	-24.4	-2.5
O=[N+]([O-])c1ccc2nc(-c3nc4ccc([N+](=O)[O-])cc4[nH]3)[nH]c2c1	/	-6.9	3.8
CC(C)NC(=O)C(C#N)=Cc1ccc(Cl)cc1Cl	10.3	-1.4	-0.2
Cc1cc(C)nc(SCc2cc(=O)c(OC(=O)Cc3cccc4ccccc34)co2)n1	68.2*	12.5	-8.8
O=c1c2c(-c3ccccc3)csc2ncn1Cc1cc(-c2ccc(Cl)cc2)no1	/	-8.3	10.8
COc1ccc(CCNC(=O)c2ccc(-c3cc(-c4cccc(C(F)(F)F)c4)n[nH]3)cc2)cc1	-9.5	-10.8	-1.9
Cc1nc2ncccc2cc1C(=O)N1CCC2(CCNC(=O)CC2)CC1	/	-2.2	54.9*
C[n+]1ccc(C=CC(=O)c2ccc3c4c(cccc24)CC3)cc1	19.8	17.4	1.1
O=c1oc(-c2ccccc2O)nc2ccccc12	/	55.1*	2.7
COc1ccc(/C=C2\SC(=S)N(C(C)C(=O)O)C2=O)cc1OC (centres undefined)	-7.4	-1.0	-3.4
